Several values for one entry are separate records, joined by “and”; a condition that tells them apart may be missing. Equal entries are not always repeated.
test system: HL-1; test: protection of cardiomyocytes from stress damage, SAR follow-up, cell-based, panel, H9c2 and HL-1, ATP luminescence, set 2 (AID 651871); details: H9c2/HL-1 cardiomyocytes, 2-deoxyglucose stress, with 2-deoxyglucose, run 2, at 79 µM (top of the series);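 also: cells exposed to stressor for 2 h before ATP readout; reference of the scale not given here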

| Structure (SMILES) | activity (protection/inhibition) |
| --- | --- |
| CCOC(=O)c1cccc(NC(=O)CNC(=O)c2cc(-c3cc(OC)c(OC)c(OC)c3)nc3ccccc23)c1 | 75.9% |
| COc1ccc2nc(-c3cc(OC)c(OC)c(OC)c3)cc(C(=O)NCC(=O)Nc3ccc(C(C)=O)cc3)c2c1 | 54.8% |
| COc1ccc2c(c1OC)C(=O)N1c3ccccc3C(=O)N(Cc3cccc(Cl)c3Cl)C21 (stereo not drawn) | 27.7% and -9.62% |

Reference: PubChem BioAssay AID651871 (Sanford-Burnham Center for Chemical Genomics, 2012)
